Assay results reported in PubChem BioAssay AID1851 (National Center for Advancing Translational Sciences (NCATS), 2009).
Among all 16,000 compounds or so, about 5,100 (32%) were called active. Not shown: some 25% with an inconclusive outcome. Calls come from the whole dose curve; as a rule, active = well fitted curve in the direction sought with a large enough effect; inconclusive = small, poorly fitted or top-dose-only effect, or effect the other way; inactive = no such curve, though single readings can be large or run the other way. Some of the results follow. Square brackets hold non-standard residues; d marks the D form. Peptide text beside a SMILES is read from it. * marks the point of attachment. Cbz = O=C(OCc1ccccc1)*

These molecules were tested against Cytochrome P450 3A4 (Homo sapiens) (UniProt P08684) (assay: Cytochrome panel assay with activity outcomes). Settings: recombinant CYP, pro-luciferin dealkylation, luminescence, p450-cyp3a4; series mostly up to 57.1 µM; activity, negative = inhibition: at the top concentration.
Sequence of Cytochrome P450 3A4 (Homo sapiens) (P08684 whole entry, looked up): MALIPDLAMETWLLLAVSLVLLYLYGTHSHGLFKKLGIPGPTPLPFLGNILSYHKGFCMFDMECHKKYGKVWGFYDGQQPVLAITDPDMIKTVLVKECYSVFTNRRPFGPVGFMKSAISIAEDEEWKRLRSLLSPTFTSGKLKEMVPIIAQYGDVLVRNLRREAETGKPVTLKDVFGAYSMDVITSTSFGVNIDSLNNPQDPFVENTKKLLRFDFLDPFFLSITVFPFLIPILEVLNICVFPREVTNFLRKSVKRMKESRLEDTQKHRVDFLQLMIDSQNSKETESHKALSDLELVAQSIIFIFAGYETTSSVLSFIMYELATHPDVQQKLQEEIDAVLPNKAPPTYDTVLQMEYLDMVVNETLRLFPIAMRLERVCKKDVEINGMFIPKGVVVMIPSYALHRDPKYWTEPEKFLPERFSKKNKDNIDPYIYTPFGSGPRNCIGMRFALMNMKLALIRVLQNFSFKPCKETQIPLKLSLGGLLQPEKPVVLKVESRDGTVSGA
% is set by controls: 0 for no effect and ±100 for the full control effect.

AC50, active:
O=C1CC2(CCCC2)CC(=O)N1CCCCNC[C@H]1COc2ccccc2O1 0.631 µM, COc1ccc(CNc2ncnc3ccc(-c4cccc(NS(C)(=O)=O)c4)cc23)c(OC)c1 2 µM, CC(NC(=O)CCSc1nc(-c2ccco2)cc(C(F)(F)F)n1)c1ccccc1 (centres undefined) 20 µM, N#CCCn1cc(/C=N/O)c(-c2ccc(Cl)cc2)n1 12.6 µM, CCc1nnc(NC(=O)CSc2nc(C3CCCCC3)nc3ccccc23)s1 2.51 µM, Cc1ccc(/C=C/C(=O)NC(=S)Nc2ccccc2C(=O)NC2CCCCC2)cc1 8.91 µM, Cc1csc(NC(=O)Cc2c[nH]c3ccccc23)n1 35.5 µM, COc1ccccc1N1CCN(CCN(C(=O)C2CCCCC2)c2ccccn2)CC1 3.98 µM, COc1ccc(CNC(=O)Nc2cccs2)cc1OC 22.4 µM, CN(C)C(=O)c1ccc(-c2ccc3ncnc(NCc4ccccc4)c3c2)cc1 15.8 µM, CC(C)NC(=O)N1CCCC2(CCN(C(=O)c3ccncc3)CC2)C1 15.8 µM, CC(C)c1cc(C(F)(F)F)nc(NNc2nc(C(C)C)cc(C(F)(F)F)n2)n1 3.16 µM, CC(C)[C@H](NC(=O)OCc1ccccc1)C(=O)N[C@H](C=O)Cc1ccccc1 (Cbz-Val-Phe-aldehyde) 6.31 µM, Cc1nc(NS(=O)(=O)c2ccc(Br)cc2)c2c3c(sc2n1)CCC3 11.2 µM, CC1=C(C(=O)N2CCCCCC2)C2(CCC(C)CC2)OC1=O (centres undefined) 11.2 µM, NC(=S)c1ccc[n+]([C@@H]2O[C@@H](COP(=O)([O-])OP(=O)(O)OC[C@@H]3O[C@@H](n4cnc5c(N)ncnc54)[C@@H](OP(=O)(O)O)[C@H]3O)[C@@H](O)[C@H]2O)c1 12.6 µM, CN(C)C(=O)c1ccc(-c2nc(Nc3ccncc3)c3ccccc3n2)cc1 15.8 µM, c1ccc2c(c1)ncn2Cc1nnc2sc(-c3ccc4c(c3)OCO4)nn12 2.24 µM, CCS(=O)(=O)N1CCC[C@H]2CN3CCc4cc(OC)ccc4[C@@H]3C[C@@H]21 5.01 µM, S=c1[nH]nc(CSCc2ccccc2Cl)n1-c1ccccc1 7.94 µM, CN(C)c1ccc(-c2cc(Nc3ccc(F)cc3)ncn2)cc1 10 µM, Cc1ccc(C(=O)NNC(=S)NC(=O)c2ccc(Cl)cc2)cc1 14.1 µM, CN(CCc1ccccn1)c1ccc2c(c1)Cc1ccccc1-2 2.51 µM, CCOC(=O)c1oc2ccccc2c1NC(=O)c1ccc(S(=O)(=O)N(C)C)cc1 14.1 µM, Fc1cc2nc(-c3ccncc3)[nH]c2cc1F 1.41 µM, CCc1c2c(nc3ccc(OC)cc13)COC2 15.8 µM

AC50, inactive:
CSc1nc(C2CC2)cc(-c2cccs2)c1C#N, O=C(Nc1ccc(C(=O)Nc2ccc(C(=O)Nc3ccc(S(=O)(=O)O)c4cc(S(=O)(=O)O)cc(S(=O)(=O)O)c34)cc2)cc1)Nc1ccc(C(=O)Nc2ccc(C(=O)Nc3ccc(S(=O)(=O)O)c4cc(S(=O)(=O)O)cc(S(=O)(=O)O)c34)cc2)cc1

activity, negative = inhibition, inactive:
Cn1c(=O)c2[nH]c(-c3ccc(S(=O)(=O)O)cc3)nc2n(C)c1=O -4.3%, N[C@@H](Cc1nn[nH]n1)C(=O)O -2.7% [at 11.4 µM], COC(=O)c1cnn(C(=O)c2ccccc2Br)c1N 9.7%, Nc1cc(S(=O)(=O)O)cc2ccc(S(=O)(=O)O)cc12 -1.64% [at 11.4 µM], Cc1ccc(NC(=O)/C(=C\c2cccnc2)NC(=O)c2ccco2)cc1 15.8%, CN1CCC2(CC1)C1CN(C)CC=C1C(C#N)=C(N)C2(C#N)C#N (centres undefined) -27.5%, Cc1ccc(S(=O)(=O)O/N=C2/CCCc3occc32)cc1 1.14%, C[N+]1(C)CCc2cc(O)c(O)cc2[C@H]1Cc1ccc(O)c(O)c1 -3.96% [at 11.4 µM], CC(C)c1ccc(C2C(C#N)=C(N)N3C(=C2C#N)Sc2ccccc23)cc1 (centres undefined) 15.8%, C=CC[C@@H]1C=C[C@H](O/N=C2\c3cc(OC)ccc3O[C@H](c3cccc(OC)c3)[C@H]2O)[C@H](CO)O1 -80.3% [at 11.4 µM], CCc1nnc(NC(=O)c2c(C)nn(-c3ccccc3)c2Cl)s1 4.89% [at 2.29 µM], CN1CCC(=C2c3ccccc3Sc3ccccc32)CC1 27.7% [at 25.6 µM], N[C@@H](Cc1cc(CP(=O)(O)O)cc(-c2ccccc2Cl)c1)C(=O)O -15.5%, CCOC(=O)c1ccc(CNC(=O)C2CCCCC2C(=O)OCC(F)(F)F)o1 (centres undefined) -12.7%, CC(Oc1ccc(Cl)cc1)C(=O)/C=C/N(C)C (centres undefined) -20.2%, COCCNC(=O)CCn1c(=O)oc2ccccc21 -1.1%, CSCC[C@H](C=O)NC(=O)[C@H](CC(C)C)NC(=O)[C@H](CC(C)C)NC(C)=O (Ac-Leu-Leu-[dM]-aldehyde) -15.9%, Clc1ccc(CSC2=NCCN2)cc1Cl -8.56% [at 11.4 µM], CCN(CC)CCc1nc(-c2ccccc2)no1 -1.29% [at 25.6 µM], O=C(NCCN1CCN(Cc2ccccc2)CC1)C1c2ccccc2C(=O)N2CCc3ccccc3C12 (centres undefined) -22.2% [at 2.29 µM], COc1ccc2c(c1)-c1c(sn(-c3ccc(OC)c(OC)c3)c1=S)C(C)(C)N2 -15.9% [at 2.29 µM], Cc1ccc(C(=O)NN2CCOCC2)cc1 1.64%, O=C1[C@@H]2[C@@H](C(=O)N1c1ccc(OCc3ccccc3)cc1)[C@@H]1c3ccccc3[C@@H]2[n+]2ccccc21 -9.33% [at 11.4 µM], CC(C)(C)c1ccc(O)c(CN(Cc2cc(C(C)(C)C)ccc2O)C2CCCCC2)c1 -3.22% [at 11.4 µM], CC(=O)NC(CCS(C)(=O)=O)C(=O)Nc1c(F)cccc1F (centres undefined) -3.35%, Cc1n[nH]c(C)c1S(=O)(=O)N1CCC(C(=O)O)CC1 3.15% [at 11.4 µM], COC(Cc1nnc(SC)n1-c1ccccc1)OC 19.6%, Cc1ccc(NC(=O)c2ccc(NCC3CCCO3)c([N+](=O)[O-])c2)cc1Cl (centres undefined) -6.83% [at 11.4 µM], C[C@H](CN(C)C)C(=O)c1ccccc1C(=O)O -12.4% [at 11.4 µM], CCn1nccc1C(=O)Nc1nc2ccccc2n1CCN1CCCCC1 -23.3%, Clc1ccc(-c2csc(N3CCC(c4ccccc4)C3)n2)cc1 (centres undefined) 8.35%
